Measured values as given in the supplement of paper PMC9950053.
Counter-ions that a name gives are not always drawn.

The compounds below were run on Danio rerio larvae (5 dpf) (assay: excitability (activity period 17 minus period 16, 1-s interval sound) minus DMSO control (percentage points); higher = more acoustic excitability than DMSO larvae). Conditions: 10 µM; exposure time: 3 h pre-incubation + 3 h imaging.
Experimental: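 Wild-type 5 dpf zebrafish larvae (n=48 per drug, 96-well plates, 28.5 °C) were exposed to Tocris FDA-approved library compounds at 10 µM (0.1% DMSO) for 3 h before and 3 h during imaging. Images were taken every 6 s during visual (moving coloured lines) and acoustic stimuli, and larvae were tracked with the DeepLabCut-based Z-LaP Tracker. Each behavioural measure is the treated-group mean minus the DMSO vehicle control mean (n=844), in percentage points. This mapping covers compounds with 4-character plate codes.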

Structure (SMILES)	excitability
O=c1[nH]c(=O)n([C@H]2C[C@H](O)[C@@H](CO)O2)cc1C(F)(F)F [Trifluorothymidine]	4.38
OC(CNCC(O)C1CCc2cc(F)ccc2O1)C1CCc2cc(F)ccc2O1 (stereo not given) [Nebivolol hydrochloride]	12.7
O=C(Nc1c(Cl)cncc1Cl)c1ccc(OC(F)F)c(OCC2CC2)c1 [Roflumilast]	13.4
Nc1nc2[nH]cc(CCc3ccc(C(=O)N[C@@H](CCC(=O)O)C(=O)O)cc3)c2c(=O)[nH]1 [Pemetrexed]	2.33
Nc1nc(F)nc2c1ncn2[C@@H]1O[C@H](CO)[C@@H](O)[C@@H]1O [Fludarabine]	1.97
Cc1ccc(-c2cc(C(F)(F)F)nn2-c2ccc(S(N)(=O)=O)cc2)cc1 [Celecoxib]	4.91
CC(c1cc2ccccc2s1)N(O)C(N)=O (stereo not given) [Zileuton]	6.27
CCCCNc1cc(C(=O)O)cc(S(N)(=O)=O)c1Oc1ccccc1 [Bumetanide]	7.06
C[C@H]1C[C@@H]2[C@H]([C@@H](O)C[C@@]3(C)[C@H]2CC[C@]3(O)C(=O)CO)[C@@]2(C)C=CC(=O)C=C12 [Methylprednisolone]	1.52
CCCCC(=O)N(Cc1ccc(-c2ccccc2-c2nnn[nH]2)cc1)[C@H](C(=O)O)C(C)C [Valsartan]	-1.67
CCOC(=O)N1CCC(=C2c3ccc(Cl)cc3CCc3cccnc32)CC1 [Loratidine]	-3.25
CN1CCN2c3ncccc3Cc3ccccc3C2C1 (stereo not given) [Mirtazapine]	4.38
CCOc1nc2cccc(C(=O)O)c2n1Cc1ccc(-c2ccccc2-c2nnn[nH]2)cc1 [Candesartan]	-3.55
CCN(Cc1ccncc1)C(=O)C(CO)c1ccccc1 (stereo not given) [Tropicamide]	-2.02
CC(C)c1ccc2oc3nc(N)c(C(=O)O)cc3c(=O)c2c1 [Amlexanox]	5.26
CN(C)CCC[C@@]1(c2ccc(F)cc2)OCc2cc(C#N)ccc21 [Escitalopram oxalate]	14.5
CC(C)C(=O)Nc1ccc([N+](=O)[O-])c(C(F)(F)F)c1 [Flutamide]	-5.48
CCC(=O)O[C@]1(C(=O)SCF)[C@H](C)C[C@H]2[C@@H]3C[C@H](F)C4=CC(=O)C=C[C@]4(C)[C@@]3(F)[C@@H](O)C[C@@]21C [Fluticasone propionate]	3.16
C[C@H](Cc1cc2c(c(C(N)=O)c1)N(CCCO)CC2)NCCOc1ccccc1OCC(F)(F)F [Silodosin]	22.6
CC1=Nc2ccc(Cl)cc2S(=O)(=O)N1 [Diazoxide]	3.88

Structure (SMILES)	excitability
Clc1ccc(COC(Cn2ccnc2)c2ccc(Cl)cc2Cl)c(Cl)c1 (stereo not given) [Miconazole nitrate]	-1.24
Cc1cccc(C)c1OCC(C)N (stereo not given) [Mexiletine hydrochloride]	3.31
NC(=O)N1c2ccccc2C=Cc2ccccc21 [Carbamazepine]	1.07
OCCOCCN1CCN(C2=Nc3ccccc3Sc3ccccc32)CC1 [Quetiapine hemifumarate]	9.04
CC[C@H](C)C(=O)O[C@H]1C[C@@H](C)C=C2C=C[C@H](C)[C@H](CC[C@@H]3C[C@@H](O)CC(=O)O3)[C@H]21 [Lovastatin]	15
CC(=O)O[C@H]1C(=O)[C@@]2(C)[C@H]([C@H](OC(=O)c3ccccc3)[C@]3(O)C[C@H](OC(=O)[C@H](O)[C@@H](NC(=O)c4ccccc4)c4ccccc4)C(C)=C1C3(C)C)[C@]1(OC(C)=O)CO[C@@H]1C[C@@H]2O [Taxol]	2.27
Nc1nc(NC2CC2)c2ncn([C@H]3C=C[C@@H](CO)C3)c2n1 [Abacavir hemisulfate]	0.611
NS(=O)(=O)c1cc(C(=O)O)c(NCc2ccco2)cc1Cl [Furosemide]	-1.6
CN1CCC[C@@H]1Cc1c[nH]c2ccc(CCS(=O)(=O)c3ccccc3)cc12 [Eletriptan hydrobromide]	6.84
CCCCc1nc(Cl)c(CO)n1Cc1ccc(-c2ccccc2-c2nnn[nH]2)cc1 [Losartan potassium]	6.79
CCc1ccc(CCOc2ccc(CC3SC(=O)NC3=O)cc2)nc1 (stereo not given) [Pioglitazone hydrochloride]	9.48
CCCCCOC(=O)Nc1nc(=O)n([C@@H]2O[C@H](C)[C@@H](O)[C@H]2O)cc1F [Capecitabine]	6.07
CCOc1cc(CC(=O)N[C@@H](CC(C)C)c2ccccc2N2CCCCC2)ccc1C(=O)O [Repaglinide]	9.5
Cn1cnc([N+](=O)[O-])c1Sc1ncnc2[nH]cnc12 [Azathioprine]	0.781
CC(C)C(=O)OCC(=O)[C@@]12O[C@H](C3CCCCC3)O[C@@H]1C[C@H]1[C@@H]3CCC4=CC(=O)C=C[C@]4(C)[C@H]3[C@@H](O)C[C@@]12C [Ciclesonide]	6.47
COC(c1ccccc1)(c1ccccc1)[C@H](Oc1nc(C)cc(C)n1)C(=O)O [Ambrisentan]	-1.02
Cc1ccc(NC(=O)c2ccc(CN3CCN(C)CC3)cc2)cc1Nc1nccc(-c2cccnc2)n1 [Imatinib mesylate]	13.3
O=C(O[C@@H]1C[C@@H]2C[C@H]3C[C@H](C1)N2CC3=O)c1c[nH]c2ccccc12 [Dolasetron mesylate]	10.3
COCCCOc1cc(C[C@@H](C[C@H](N)[C@@H](O)C[C@H](C(=O)NCC(C)(C)C(N)=O)C(C)C)C(C)C)ccc1OC [Aliskiren hemifumarate]	12.7
Nc1cccc2c1CN(C1CCC(=O)NC1=O)C2=O (stereo not given) [Lenalidomide]	-1.97
